Experimental data as given in PubChem BioAssay.
Square brackets hold non-standard residues; d marks the D form. Peptide text beside a SMILES is read from it. * marks the point of attachment. ξ: configuration not given here. Cbz = O=C(OCc1ccccc1)*; ξK = NCCCCC(N)C(=O)O

test: growth suppression of yeast trafficking mutant, preliminary HTS, modulators of trafficking downstream of Golgi apparatus project, 1536-format plate, OD 615 nm (AID 637); conditions: yeast transport mutant growth, absorbance 615 nm, 18 h; stronger effect = higher value; in the data active = inhibition above about 30%; inactive = the rest

inhibition, inactive:
COC(=O)c1ccccc1NC(=O)CSc1nc2c(c(=O)n(C)c(=O)n2C)n1C 26.5%
CCCCOc1cccc(NC(=O)CSc2nccn2C)c1 0.5%
Cc1ccc(Nc2cc(-n3nc(C)cc3C)ncn2)cc1 -1.97%
COc1ccc(-n2c(SCC#N)nc3ccccc3c2=O)cc1 3.28%
COc1cc2c(C)nc(C)c(C#N)c2cc1OC -2.74%
CC1=C(C(=O)OCc2ccccc2)C(c2ccc(C)o2)C2=C(CCCC2=O)N1 (stereo not given) 6.07%
C=CCNC(=O)c1cc(-c2ccccc2O)on1 4.17%
Cc1cc(NC(=O)CSc2nc3ccsc3c(=O)n2NC(=O)c2ccccc2)no1 13.8%
O=C(NCc1ccco1)c1cnn2c(C(F)(F)F)cc(-c3ccco3)nc12 1.9%
Cc1ccc(-c2nnc3ccc(SCC(=O)NCc4ccco4)nn23)cc1 -8.33%
CCCc1cc(C(N)=O)c(NC(=O)c2ccco2)s1 1.15%
COc1ccc(CCNC(=O)c2ccncc2)cc1OC -3.71%
CCOC(=O)c1nnc(-c2ccccc2)o1 -1.43%
Cc1ccc(S(=O)(=O)N2CCCC(C(=O)NC3=NCCS3)C2)cc1 (stereo not given) 2.62%
O=C1CCCC2=C1C(c1ccsc1)CC(=O)N2c1ccccc1 (stereo not given) -3.82%
Cc1csc2nc(CSc3nc4ccccc4o3)c(Br)n12 10.5%
CC(NC(=O)c1ccccc1NC(=O)c1ccco1)C(=O)O (stereo not given) 2.1%
CCC(=O)Nc1cc2nn(-c3ccccc3)nc2cc1Cl 5.9%
O=C(NC1CCCCC1)n1c(=O)oc2ccc(Cl)cc21 -7.62%
COc1ccc(OC)c(-c2nnc(SCC(=O)NC3CCCCC3)o2)c1 -13.4%
O=C(O)CCCc1nc(-c2ccccc2)no1 0.95%
COCCn1c(SCC(=O)Nc2cccc(OC)c2)nnc1-c1ccc(Cl)cc1 0.98%
CCN1C(=O)Cc2cc(S(=O)(=O)N3CCOCC3)ccc21 -0.63%
O=C(Nc1cc(Cl)ccc1Cl)c1noc2c1CCCC2 -5.5%
CCCCn1c(SCC(=O)Nc2ccc(OC)cc2)nc2ccc(N3CCOCC3)cc2c1=O 0.16%
Cc1ccc(C(=O)N2CCN(C(=O)c3ccc(C)c(C)c3)C(C)C2)cc1C (stereo not given) -1.67%
COc1ccc(C2CC(c3ccccc3)Nc3nc(NC(=O)c4cccs4)nn32)cc1 (stereo not given) -5.08%
CC1(CC(=O)O)C(=O)N=C2C=CC=CN21 (stereo not given) 0.16%
COC(=O)C(CCCCNC(=O)OCc1ccccc1)NC(=O)CN (stereo not given) (H-Gly-[ξK](Cbz)-OMe) -0.79%
Fc1ccc(C(c2nnnn2Cc2ccco2)N2CCN(C3CCCCC3)CC2)cc1 (stereo not given) 21.9%
COc1ccccc1-c1cn[nH]c(=S)n1 -8.06%
CCOC(=O)C1CCCN(C(=O)c2ccc(CS(=O)(=O)Cc3ccccc3C)o2)C1 (stereo not given) -8.23%
O=c1c2[nH]c3ccccc3c2ncn1CCCn1ccnc1 -0.83%
COc1ccc(S(=O)(=O)N2CCN(C3CCCCCCC3)CC2)cc1 -0.98%
O=C(CCn1c(=S)[nH]c2ccccc2c1=O)NCC1CCCO1 (stereo not given) 0.66%
CCC(=O)Nc1ccc(NC(=O)c2cccc(OC)c2)nc1 -6.56%
CN(Cc1ccccc1)C(=O)c1ccc2c(c1)OCO2 4.43%
O=C(O)CC1SC(=Nc2cccc(C(F)(F)F)c2)NC1=O (stereo not given) 1.29%
CCOC(=O)C1=C(C)N=c2s/c(=C\c3cccn3C)c(=O)n2C1c1cccc(OC)c1OC (stereo not given) -2.13%
CC(=O)c1cccc(NC(=O)N2CCCc3ccccc32)c1 3.93%
